According to PubChem BioAssay (NCATS):
Inconclusive results are not listed. A call without a number means that no potency is given here. A number with no mark means an inactive call. Activity calls are given as the source filed them. Calls come from the whole dose curve; as a rule, active = well fitted inhibition curve with a large enough effect; inconclusive = small, poorly fitted or top-dose-only effect; inactive = flat fitted curve, though single readings scatter.

These compounds were tested against Calcium and integrin-binding protein 1 (Homo sapiens) (UniProt Q99828) (assay: Primary qHTS for Identification of Calcium Integrin Binding Protein 1 (CIB1) Competitor (AID 1508620; note: top concentration of the series differs between compounds)). Details: CIB1-GST / FITC-alphaIIb peptide fluorescence polarization; series mostly up to 57.7 µM.
How it was run: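 Fluorescence polarization competition: GST-tagged CIB1 (1 uM final) preincubated with compound 15 min at room temperature, then FITC-labelled alphaIIb peptide (100 nM final) added. After 15 min at room temperature, polarization read at Ex 480/Em 540.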

Calcium and integrin-binding protein 1 (Homo sapiens), sequence (Q99828 whole entry, looked up): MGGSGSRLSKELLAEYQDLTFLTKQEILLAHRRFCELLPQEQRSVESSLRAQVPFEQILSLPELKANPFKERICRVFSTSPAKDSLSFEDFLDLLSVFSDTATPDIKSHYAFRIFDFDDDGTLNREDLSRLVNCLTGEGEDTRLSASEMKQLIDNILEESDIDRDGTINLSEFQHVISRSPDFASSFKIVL

Structure (SMILES) | Potency | activity change, negative = inhibition
COc1cc(/C=C/C(=O)OC2CC(OC(C)=O)C(OC(C)=O)C3C2CCC2C(=O)OC(c4ccoc4)CC23C)ccc1O[C@@H]1O[C@H](CO)[C@@H](O)[C@H](O)[C@H]1O (stereo not given in full) | inactive | –
CC(=O)OCCC(C)CCC1C(C)(O)CCC2C(C)(C)CCCC21C (stereo not given) | inactive | –
CC(=O)N[C@H]1CCN(c2ccc(C3=NOC(CN[S+](=O)([O-])C(C)C)C3)cc2F)C1 (stereo not given in full) | inactive | –
CN[C@@H]1[C@@H](O)[C@@H](O[C@@H]2[C@@H](O)[C@H](O[C@H]3O[C@H](CN)[C@@H](O)[C@H](O)[C@H]3O)[C@@H](N)C[C@H]2NC(=O)[C@@H](O)CN)OC[C@]1(C)O | inactive | –
CC1(C)CC[C@]2(C(=O)O[C@@H]3O[C@H](CO)[C@@H](O)[C@H](O)[C@H]3O)CC[C@]3(C)C(=CCC4[C@@]5(C)C[C@@H](O)[C@H](O)[C@@](C)(CO)C5CC[C@]43C)C2C1 (stereo not given in full) | inactive | –
NCCCC[C@H](NC(=O)[C@@H]1Cc2ccccc2CN1C(=O)CCC(=O)c1ccccc1)C(=O)NCC(c1ccccc1)c1ccccc1 | inactive | –
C=C1CCC2C(C)(CO[C@@H]3O[C@H](CO)[C@@H](O)[C@H](O)[C@H]3O)C(O)CCC2(C)C1C(=O)CC1=CCOC1=O (stereo not given in full) | inactive | –
C=C(C)C(=O)O[C@H]1C[C@@](C)(OC(C)=O)[C@@]2(O)CC[C@@](C)(O)[C@H](OC(C)=O)[C@@]23OC(=O)C(COC)=C13 | inactive | –
CC12CC34C=CC(=O)C(C)(CCC(=O)O)C3C(CC1C4)O2 (stereo not given) | inactive | –
C#C[C@]1(O)CC[C@H]2[C@@H]3CCC4=C/C(=N/O)CC[C@@H]4[C@H]3CC[C@@]21CC | inactive | –
C=CC(C)(CC/C=C(\C)CC/C=C(\C)CC(O)/C=C(\C)C(=O)O)O[C@@H]1O[C@H](CO)[C@@H](O)[C@H](O)[C@H]1O[C@@H]1O[C@H](CO)[C@@H](O)[C@H](O)[C@H]1O (stereo not given in full) | inactive | –
CC(=O)OC1C(O)C(C)=C(CCC(C)CC(=O)O)C2(C)CCCC(C)(C)C12 (stereo not given) | inactive | –
Cn1c(=O)cc(N2CCCC(N)C2)n(Cc2ccccc2C#N)c1=O (stereo not given) | inactive | –
CC(C)=CCC/C(C)=C/CC/C(C)=C/CC[C@]1(C)CCc2cc(O)cc(C)c2O1 | inactive | –
COc1cc(C2Oc3c(OC)cc(CCCO[C@@H]4O[C@H](CO)[C@@H](O)[C@H](O)[C@H]4O)cc3C2CO)ccc1O (stereo not given in full) | inactive | –
C[C@@H]1O[C@@H](O[C@@H]2[C@@H](O)[C@H](O[C@@H]3[C@@H](O)[C@@H](O)[C@H](O[C@H]4[C@H](OC(=O)[C@]56CCC(C)(C)C[C@H]5C5=CCC7[C@@]8(C)C[C@H](O)[C@H](O[C@@H]9O[C@H](C(=O)O)[C@@H](O)[C@H](O)[C@H]9O)[C@@](C)(CO)C8[C@H](O)C[C@@]7(C)[C@]5(C)CC6)OC[C@H](O)[C@@H]4O)O[C@H]3C)OC[C@H]2O)[C@H](O)[C@H](O)[C@H]1O (stereo not given in full) | – | 3.71% [at 12.4 µM]
Cc1nn(C)c2c1C(c1ccc(C(F)(F)F)cc1)C(C#N)=C(N)O2 (stereo not given) | inactive | –
CO[C@@H]1COCC[C@@H]1N[C@@H]1CC[C@@](C(=O)N2CCc3ncc(C(F)(F)F)cc3C2)(C(C)C)C1 | inactive | –
N[C@H]1C[C@H]1c1ccc(-c2cccc(O)c2)cc1 | inactive | –
C/C(=C\CCC(C(=O)O)C1CCC2(C)C3=C(CCC12C)C1(C)CCC(=O)C(C)(C)C1CC3)C(=O)O (stereo not given) | inactive | –
COC(=O)CC[C@@H](C)[C@H]1CC[C@H]2[C@@H]3CC(=O)[C@H]4C[C@H](OC(C)=O)CC[C@]4(C)[C@H]3CC[C@]12C | inactive | –
CC(=O)O[C@H](C[C@@H](C)[C@H]1C(=O)[C@H](O)[C@@]2(C)[C@@H]3CCC4C(C)(C)[C@@H](O[C@@H]5OC[C@H](O)[C@H](O)[C@H]5O)CC[C@@]45C[C@@]35CC[C@]12C)[C@@H]1OC1(C)C (stereo not given in full) | inactive | –
COC1CC(OC2CCC3(C)C(=CCC4C3CCC3(C)C(C(C)O)CCC43O)C2)OC(C)C1OC1OC(C)C(OC2OC(COC3OC(COC4OC(CO)C(O)C(O)C4O)C(O)C(O)C3O)C(O)C(O)C2O)C(OC)C1O (stereo not given) | inactive | –
C=C[C@H]1[C@H](O[C@@H]2O[C@H](CO[C@@H]3OC[C@](O)(CO)[C@H]3O)[C@@H](O)[C@H](O)[C@H]2O)OC=C2C(=O)OCC[C@H]21 | inactive | –
COC(=O)CC1(O)C(=O)Nc2ccccc21 (stereo not given) | inactive | –
C=C1CC[C@H]2[C@@](C)(CCC[C@@]2(C)C(=O)O)[C@@H]1CCC(C)CCO (stereo not given in full) | inactive | –
CC(=O)OC(CSC1CCC(=O)OC(C)CCC(=O)C1)C(=O)O (stereo not given) | inactive | –
COc1cc(C[C@H]2COC(=O)[C@@H]2Cc2ccc(O)c(OC)c2)ccc1O | inactive | –
CC(c1c[nH]c2ccccc12)C(O)C(=O)O (stereo not given) | inactive | –
C=C1CC23CCC4[C@@](C)(CCC[C@@]4(C)C(=O)O)C2CCC1C3 (stereo not given in full) | inactive | –
